Test results from the supplement of paper PMC12494721.
Counter-ions that a name gives are not always drawn.

Legend:
Conditions in all cases: incubation time: 27 h, anaerobic, 37 °C;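 for the amine columns active = adjusted P below 0.05 in both replicates with a change the same way and a mean fold change under 0.8 or over 1.25; inactive = the rest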
[1] = tested on: Clostridium sporogenes DSM 1664; experiment: growth (OD595) fold change vs plate DMSO controls (fold change (ratio)); higher = more growth
Procedure, shortened: (§1)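 Each value is the mean of 2 biological replicates, and fold changes above 1.5 were set to NA. The underlying readings were taken at 595 nm from shaken anaerobic mGAM cultures in 96-well plates after 27 h at 37 °C. They were blank-subtracted, corrected for compound background using 20 µM compound solutions in water, and converted to OD with a calibration factor of 5. Growth is the fold change relative to the median of the plate DMSO controls.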

Escherichia coli IAI1 [2] = experiment: as above
Procedure, shortened: as §1

[3] = tested on: Klebsiella aerogenes DSM 30053; experiment: as above
Procedure, shortened: as §1

[4] = tested on: Ruminococcus gnavus DSM 108212; experiment: as above
Procedure, shortened: as §1

[5] = tested on: Klebsiella aerogenes DSM 30053; experiment: fold change of Histamine concentration vs plate DMSO controls (fold change (ratio)); higher = more amine produced, active = hit call of the paper (significant change in both replicates, either direction)
Procedure, shortened: (§2)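 Each value is the fold change relative to DMSO-only wells on the same plate. Four gut bacterial strains were grown anaerobically in mGAM at 37 °C for 27 h in 80 µL wells, starting at OD 0.1 before a 1:1 dilution, with compounds at 20 µM final (sweeteners 50 µM). Whole cultures were extracted with cold acetonitrile/methanol containing 0.1% formic acid, centrifuged, and amines were quantified by LC–triple-quadrupole MS (dynamic MRM) against external calibration curves with within-batch drift correction. Values are means of 2 biological replicates.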

[6] = tested on: Clostridium sporogenes DSM 1664; experiment: fold change of Tryptamine concentration vs plate DMSO controls (fold change (ratio)); higher = more amine produced, active = hit call of the paper (significant change in both replicates, either direction)
Procedure, shortened: as §2

[7] = tested on: Ruminococcus gnavus DSM 108212; experiment: as above
Procedure, shortened: as §2

Escherichia coli IAI1 [8] = experiment: fold change of Putrescine concentration vs plate DMSO controls (fold change (ratio)); higher = more amine produced, active = hit call of the paper (significant change in both replicates, either direction)
Procedure, shortened: as §2

[9] = tested on: Klebsiella aerogenes DSM 30053; experiment: as above
Procedure, shortened: as §2

Escherichia coli IAI1 [10] = experiment: fold change of Cadaverine concentration vs plate DMSO controls (fold change (ratio)); higher = more amine produced, active = hit call of the paper (significant change in both replicates, either direction)
Procedure, shortened: as §2

[11] = tested on: Klebsiella aerogenes DSM 30053; experiment: as above
Procedure, shortened: as §2

[12] = tested on: Ruminococcus gnavus DSM 108212; experiment: fold change of 2-Phenylethylamine concentration vs plate DMSO controls (fold change (ratio)); higher = more amine produced, active = hit call of the paper (significant change in both replicates, either direction)
Procedure, shortened: as §2

Structure (SMILES) | growth [1] | growth (Escherichia coli IAI1 [2]) | growth [3] | growth [4] | fold change of Histamine concentration [5] | fold change of Tryptamine concentration [6] | fold change of Tryptamine concentration [7] | fold change of Putrescine concentration (Escherichia coli IAI1 [8]) | fold change of Putrescine concentration [9] | fold change of Cadaverine concentration (Escherichia coli IAI1 [10]) | fold change of Cadaverine concentration [11] | fold change of 2-Phenylethylamine concentration [12]
C[C@]12CC[C@@H]3c4ccc(OS(=O)(=O)O)cc4CC[C@H]3[C@@H]1CCC2=O [Estropipate piperazine salt] (20 µM) | 1.04 | 1.01 | 1.01 | 1.21 | 0.996 (inactive) | 0.974 (inactive) | 0.96 (inactive) | 1.04 (inactive) | 0.985 (inactive) | 0.947 (inactive) | 0.993 (inactive) | 0.89 (inactive)
O=C(O)Cc1ccccc1Nc1c(Cl)cccc1Cl [Diclofenac sodium] (20 µM) | 0.954 | 0.984 | 0.986 | 1.03 | 1.06 (inactive) | 0.699 (active) | 0.988 (inactive) | 1.02 (inactive) | 1 (inactive) | 1.01 (inactive) | 1 (inactive) | 0.989 (inactive)
COCCc1ccc(OCC(O)CNC(C)C)cc1 (stereo not drawn) [Metoprolol-(+)-tartrate salt] (20 µM) | 1.01 | 1.03 | 1.03 | 1.05 | 0.856 (inactive) | 1.02 (inactive) | 1.03 (inactive) | 0.998 (inactive) | 0.955 (inactive) | 1.02 (inactive) | 1 (inactive) | 0.995 (inactive)
Oc1c(Cl)cc(Cl)c(Cl)c1Cc1c(O)c(Cl)cc(Cl)c1Cl [Hexachlorophene] (20 µM) | 0 | 0.943 | 0.999 | 0 | 1.17 (inactive) | 0.0251 (active) | 0.0326 (active) | 0.982 (inactive) | 1.02 (inactive) | 1.1 (inactive) | 1.02 (inactive) | 0.0393 (active)
CC(=O)c1cc2cccc(OCC(O)CNC(C)C)c2o1 (stereo not given) [Befunolol] (20 µM) | 0.992 | 1.1 | 0.953 | 0.98 | 1.07 (inactive) | 1.06 (inactive) | 1.02 (inactive) | 1.06 (inactive) | 0.972 (inactive) | 0.997 (inactive) | 0.995 (inactive) | 1.06 (inactive)
N=C(N)NC(=N)NCCc1ccccc1 [Phenformin hydrochloride] (20 µM) | 0.958 | 1.01 | 1.07 | 0.756 | 1 (inactive) | 1.03 (inactive) | 1.03 (inactive) | 0.964 (inactive) | 1 (inactive) | 1.07 (inactive) | 1.01 (inactive) | 1.05 (inactive)
CCN(CC)CCOC(=O)C1(C2CCCCC2)CCCCC1 [Dicyclomine hydrochloride] (20 µM) | 0.883 | 0.966 | 0.998 | 0.659 | 1.01 (inactive) | 0.991 (inactive) | 0.845 (inactive) | 0.988 (inactive) | 1.01 (inactive) | 1 (inactive) | 1 (inactive) | 0.815 (inactive)
O=C(O)c1cc(=O)c2ccccc2o1 [Chromocarb] (20 µM) | 0.945 | 0.984 | 0.99 | 0.957 | 1.02 (inactive) | 1.01 (inactive) | 0.989 (inactive) | 1.01 (inactive) | 0.998 (inactive) | 0.983 (inactive) | 0.979 (inactive) | 0.974 (inactive)
CC1(C)O[C@@H]2C[C@H]3[C@@H]4CCC5=CC(=O)CC[C@]5(C)[C@@]4(F)[C@@H](O)C[C@]3(C)[C@]2(C(=O)CCl)O1 [Halcinonide] (20 µM) | 1.17 | 1.01 | 1.05 | 1.07 | 0.941 (inactive) | 0.989 (inactive) | 0.963 (inactive) | 0.988 (inactive) | 0.994 (inactive) | 1.02 (inactive) | 1.01 (inactive) | 0.978 (inactive)
CNCC(O)c1ccc(O)c(O)c1 (stereo not given) [Racepinephrine hydrochloride] (20 µM) | 1.15 | 1.07 | 1.27 | 1.24 | 0.938 (inactive) | 1.05 (inactive) | 1.05 (inactive) | 1.01 (inactive) | 1.02 (inactive) | 0.94 (inactive) | 1.03 (inactive) | 1.05 (inactive)
CC1(C)O[C@@H]2C[C@H]3[C@@H]4C[C@H](F)C5=CC(=O)C=C[C@]5(C)[C@H]4[C@@H](O)C[C@]3(C)[C@]2(C(=O)CO)O1 [Flunisolide] (20 µM) | 0.942 | 0.993 | 1.03 | 0.998 | 0.949 (inactive) | 1.03 (inactive) | 1.19 (inactive) | 1.05 (inactive) | 1.05 (inactive) | 1.07 (inactive) | 1.09 (inactive) | 1.51 (inactive)
CNC(=O)OCc1cccc(COC(=O)NC)n1 [Pyricarbate] (20 µM) | 0.9 | 1.02 | 1.03 | 1.02 | 0.976 (inactive) | 0.953 (inactive) | 1.03 (inactive) | 1.03 (inactive) | 0.995 (inactive) | 1.05 (inactive) | 0.995 (inactive) | 1.06 (inactive)
CC(C)n1c(/C=C/C(O)CC(O)CC(=O)O)c(-c2ccc(F)cc2)c2ccccc21 (stereo not given) [Fluvastatin sodium salt] (20 µM) | 0.95 | 0.995 | 0.987 | 0.918 | 0.914 (inactive) | 0.881 (inactive) | 1.04 (inactive) | 1.02 (inactive) | 1.05 (inactive) | 1.07 (inactive) | 1.03 (inactive) | 0.984 (inactive)
CC(=O)O[C@@]12CO[C@@H]1C[C@H](O)[C@@]1(C)C(=O)[C@H](O)C3=C(C)[C@@H](OC(=O)[C@H](O)[C@@H](NC(=O)OC(C)(C)C)c4ccccc4)C[C@@](O)([C@@H](OC(=O)c4ccccc4)[C@H]21)C3(C)C [Docetaxel] (20 µM) | 0.864 | 1 | 1.03 | 1.05 | 1.05 (inactive) | 0.991 (inactive) | 1 (inactive) | 1.02 (inactive) | 1.01 (inactive) | 1.02 (inactive) | 0.998 (inactive) | 0.956 (inactive)
CCN(CC)C(=O)/C(C#N)=C/c1cc(O)c(O)c([N+](=O)[O-])c1 [Entacapone] (20 µM) | 0.868 | 0.974 | 1.06 | 1.07 | 1.01 (inactive) | 0.961 (inactive) | 0.929 (inactive) | 0.993 (inactive) | 1.03 (inactive) | 0.977 (inactive) | 0.995 (inactive) | 0.896 (inactive)
CN1CCC(=C2c3ccccc3CCc3cccnc32)CC1 [Azatadine maleate] (20 µM) | 0.968 | 0.983 | 0.994 | 0.99 | 1.05 (inactive) | 1.14 (inactive) | 1.01 (inactive) | 1.34 (inactive) | 1.01 (inactive) | 0.966 (inactive) | 1 (inactive) | 1.03 (inactive)
Nc1nc(F)nc2c1ncn2[C@@H]1O[C@H](CO)[C@@H](O)[C@@H]1O [Fludarabine] (20 µM) | 0.775 | 0.524 | 0.982 | 0.936 | 0.976 (inactive) | 1.04 (inactive) | 0.796 (active) | 0.546 (inactive) | 0.965 (inactive) | 0.91 (inactive) | 1.02 (inactive) | 0.838 (inactive)
CC(=O)Nc1nnc(S(N)(=O)=O)s1 [Acetazolamide] (20 µM) | 1.04 | 0.95 | 1.04 | 0.746 | 1.04 (inactive) | 0.973 (inactive) | 1.02 (inactive) | 0.965 (inactive) | 1.06 (inactive) | 0.971 (inactive) | 1.11 (inactive) | 1.09 (inactive)
CC1=C(C(=O)O)N2C(=O)[C@@H](NC(=O)[C@H](N)c3ccc(O)cc3)[C@H]2SC1 [Cefadroxil] (20 µM) | 0.898 | 1.03 | 1 | 1.08 | 1.08 (inactive) | 0.974 (inactive) | 1 (inactive) | 1.03 (inactive) | 1.01 (inactive) | 1.02 (inactive) | 0.996 (inactive) | 1.03 (inactive)
OC(CCN1CCCCC1)(c1ccccc1)c1ccccc1 [Pridinol methanesulfonate salt] (20 µM) | 1.18 | 0.97 | 0.996 | 1.02 | 1.05 (inactive) | 1.03 (inactive) | 1.05 (inactive) | 1.21 (inactive) | 0.996 (inactive) | 0.368 (active) | 0.997 (inactive) | 1.04 (inactive)
Cc1cc(CC(=O)O)n(C)c1C(=O)c1ccc(Cl)cc1 [Zomepirac sodium salt] (20 µM) | 1.21 | 0.969 | 0.981 | 1.13 | 1.05 (inactive) | 0.971 (inactive) | 0.972 (inactive) | 1.04 (inactive) | 1.01 (inactive) | 1.01 (inactive) | 0.984 (inactive) | 0.968 (inactive)
CC(=O)OCC(=O)[C@@]12OC3(CCCC3)O[C@@H]1C[C@H]1[C@@H]3CCC4=CC(=O)C=C[C@]4(C)[C@@]3(F)[C@@H](O)C[C@@]12C [Amcinonide] (20 µM) | 1.12 | 1.02 | 1.02 | 1.19 | 1.04 (inactive) | 0.964 (inactive) | 1.05 (inactive) | 1.02 (inactive) | 0.999 (inactive) | 1.04 (inactive) | 0.997 (inactive) | 1.07 (inactive)
CC(C)Nc1ncccn1 [Isaxonine] (20 µM) | 1.12 | 0.989 | 1.07 | 1.01 | 0.936 (inactive) | 1.05 (inactive) | 0.919 (inactive) | 1 (inactive) | 1.04 (inactive) | 1.01 (inactive) | 1.01 (inactive) | 0.894 (inactive)
CC(=O)NCCCS(=O)(=O)O [Acamprosate calcium] (20 µM) | 1.08 | 0.999 | 0.963 | 0.795 | 1.02 (inactive) | 1.02 (inactive) | 0.996 (inactive) | 0.995 (inactive) | 1.02 (inactive) | 0.983 (inactive) | 1 (inactive) | 0.996 (inactive)
CCCCN(CCCC)CCC(O)c1cc2c(Cl)cc(Cl)cc2c2cc(C(F)(F)F)ccc12 (stereo not given) [Halofantrine hydrochloride] (20 µM) | 1.1 | 1.23 | 1.03 | 1.16 | 0.895 (inactive) | 1.01 (inactive) | 0.756 (active) | 1.17 (inactive) | 0.964 (inactive) | 0.955 (inactive) | 1.01 (inactive) | 0.92 (inactive)
